Drawing on PubChem BioAssay, this text covers growth inhibition, inhibition and outcome for 19 compounds.

Values without a mark were called inactive. For some assays here: Entries with a potency or affinity are not part of this list. Activity calls are given as the source filed them. Unless noted, how the calls were made is not given here.

Test [1] can be described thus: antimalarial activity against Dd2 strain (AID 2302;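 active means growth inhibition above 50% at the single 2 µM test dose, taken to imply half-maximal potency below 2 µM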;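 further: 0% = DMSO untreated growth and 100% = chloroquine plus artemisinin killed control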). The conditions noted are these: P. falciparum Dd2 in RBCs, LDH growth readout, 72 h; at 2 µM; active compounds read high.
Test [2] can be described thus: HepG2 cytotoxicity, primary screen, cytotoxicity control for P. falciparum antimalarial project, cell-based, ATP luminescence (AID 2303;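 active means inhibition above 50%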;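 further: 0% = DMSO wells and 100% = digitonin-killed cells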). Conditions: HepG2 viability, 24-48 h, at 10 µM, active compounds read high.
Test [3] has as its target L-lactate dehydrogenase (Plasmodium falciparum (isolate CDC / Honduras)) (UniProt Q27743). Nature of the test: PfLDH activity inhibition – cell lysate, 3D7 strain, counter-screen for P. falciparum growth inhibition project (AID 2304).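 Further: 0% = vehicle and 100% = reference inhibitor.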 The conditions noted are these: P. falciparum 3D7 crude extract, LDH APAD/NBT absorbance; at 2 µM; active compounds read high. On the technique in general: The purpose of a counterscreen is to sort out artefacts and off-target activity.

Test [4] in a line: inhibition of 3D7 malaria parasite growth – strain 3D7 (AID 2306).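 Further: 0% = DMSO wells and 100% = chloroquine plus artemisinin control wells.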 The conditions noted are these: P. falciparum 3D7 erythrocytic growth, LDH absorbance, 72 h; at 2 µM; active compounds read high.
Test [5] has as its target Calcium-dependent protein kinase 1 (Plasmodium falciparum (isolate 3D7)) (UniProt P62344). In words: PfCDPK1 kinase inhibitors, biochemical, TCAMS library (AID 1159585; cut-off not given, nearly all actives have IC50 up to about 0.98 µM;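 further: inhibitors leave more ATP so luminescence rises with inhibition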). Conditions: recombinant PfCDPK1, Kinase-Glo ATP depletion luminescence.
Test [6] has as its target Plasmodium falciparum protein kinase 6 (PK6, PF3D7_1337100) (UniProt Q8IDW1). In words: PfPK6 kinase inhibitors, biochemical, TCAMS library (AID 1159586). Conditions: recombinant PfPK6, Kinase-Glo ATP depletion luminescence. On the technique in general: Kinase-Glo measures the ATP left after a reaction by luminescence.
In test [7] the target is Protein kinase 7 (PK7), Plasmodium falciparum 3D7 (PF3D7_0213400) (UniProt Q7YTF7). In words: inhibition of Plasmodium PK7 catalytic activity – biochemical, TCAMS antimalarial set, Kinase-Glo luminescence (AID 1159587). Conditions: recombinant PfPK7, Kinase-Glo ATP depletion luminescence.
Test [8] addresses Calcium-dependent protein kinase 4 (Plasmodium falciparum (isolate 3D7)) (UniProt Q8IBS5). In words: PfCDPK4 kinase inhibitors, biochemical, TCAMS library (AID 1159588; cut-off not given, nearly all actives have IC50 up to about 0.91 µM). Conditions: recombinant PfCDPK4, Kinase-Glo ATP depletion luminescence.

Chain of L-lactate dehydrogenase (Plasmodium falciparum (isolate CDC / Honduras)) (Q27743 whole entry, looked up): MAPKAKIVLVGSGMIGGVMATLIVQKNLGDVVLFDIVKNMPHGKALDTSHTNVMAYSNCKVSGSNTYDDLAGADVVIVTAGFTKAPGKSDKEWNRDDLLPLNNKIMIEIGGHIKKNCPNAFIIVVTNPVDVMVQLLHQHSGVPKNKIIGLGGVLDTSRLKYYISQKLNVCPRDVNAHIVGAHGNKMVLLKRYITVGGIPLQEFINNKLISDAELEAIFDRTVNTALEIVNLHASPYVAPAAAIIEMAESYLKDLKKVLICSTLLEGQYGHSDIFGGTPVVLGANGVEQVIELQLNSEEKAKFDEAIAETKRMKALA
Chain of Calcium-dependent protein kinase 1 (Plasmodium falciparum (isolate 3D7)) (P62344 whole entry, looked up): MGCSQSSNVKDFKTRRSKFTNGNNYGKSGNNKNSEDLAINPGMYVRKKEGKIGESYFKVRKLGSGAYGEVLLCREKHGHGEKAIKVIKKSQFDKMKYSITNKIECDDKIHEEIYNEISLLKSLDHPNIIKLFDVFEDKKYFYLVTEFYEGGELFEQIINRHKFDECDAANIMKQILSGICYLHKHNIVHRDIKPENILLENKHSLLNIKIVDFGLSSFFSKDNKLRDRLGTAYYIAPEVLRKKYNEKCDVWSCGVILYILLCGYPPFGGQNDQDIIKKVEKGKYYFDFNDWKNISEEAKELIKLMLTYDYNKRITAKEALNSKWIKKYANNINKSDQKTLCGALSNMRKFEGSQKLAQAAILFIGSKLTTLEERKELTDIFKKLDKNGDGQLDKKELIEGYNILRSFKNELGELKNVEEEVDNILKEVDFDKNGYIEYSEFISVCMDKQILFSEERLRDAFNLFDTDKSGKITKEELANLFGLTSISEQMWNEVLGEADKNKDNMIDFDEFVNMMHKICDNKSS
Chain of Plasmodium falciparum protein kinase 6 (PK6, PF3D7_1337100) (Q8IDW1 1-305): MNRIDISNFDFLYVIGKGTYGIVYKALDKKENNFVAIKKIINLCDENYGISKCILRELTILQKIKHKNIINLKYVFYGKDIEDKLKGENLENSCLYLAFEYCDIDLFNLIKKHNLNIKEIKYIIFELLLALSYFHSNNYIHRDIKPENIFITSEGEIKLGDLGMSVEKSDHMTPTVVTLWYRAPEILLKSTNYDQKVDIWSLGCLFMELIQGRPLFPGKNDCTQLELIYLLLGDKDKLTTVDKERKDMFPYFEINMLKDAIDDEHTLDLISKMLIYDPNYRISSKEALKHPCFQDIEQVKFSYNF
Chain of Protein kinase 7 (PK7), Plasmodium falciparum 3D7 (PF3D7_0213400) (Q7YTF7 1-343): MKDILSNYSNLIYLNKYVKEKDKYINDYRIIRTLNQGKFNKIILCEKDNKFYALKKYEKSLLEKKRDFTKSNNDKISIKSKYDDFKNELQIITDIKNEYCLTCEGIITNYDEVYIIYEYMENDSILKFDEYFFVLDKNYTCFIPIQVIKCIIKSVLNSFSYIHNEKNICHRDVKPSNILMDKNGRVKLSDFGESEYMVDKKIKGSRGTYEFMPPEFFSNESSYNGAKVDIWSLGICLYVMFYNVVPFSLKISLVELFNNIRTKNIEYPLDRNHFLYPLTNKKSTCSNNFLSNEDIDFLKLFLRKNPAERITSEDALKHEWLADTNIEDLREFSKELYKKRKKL
Chain of Calcium-dependent protein kinase 4 (Plasmodium falciparum (isolate 3D7)) (Q8IBS5 whole entry, looked up): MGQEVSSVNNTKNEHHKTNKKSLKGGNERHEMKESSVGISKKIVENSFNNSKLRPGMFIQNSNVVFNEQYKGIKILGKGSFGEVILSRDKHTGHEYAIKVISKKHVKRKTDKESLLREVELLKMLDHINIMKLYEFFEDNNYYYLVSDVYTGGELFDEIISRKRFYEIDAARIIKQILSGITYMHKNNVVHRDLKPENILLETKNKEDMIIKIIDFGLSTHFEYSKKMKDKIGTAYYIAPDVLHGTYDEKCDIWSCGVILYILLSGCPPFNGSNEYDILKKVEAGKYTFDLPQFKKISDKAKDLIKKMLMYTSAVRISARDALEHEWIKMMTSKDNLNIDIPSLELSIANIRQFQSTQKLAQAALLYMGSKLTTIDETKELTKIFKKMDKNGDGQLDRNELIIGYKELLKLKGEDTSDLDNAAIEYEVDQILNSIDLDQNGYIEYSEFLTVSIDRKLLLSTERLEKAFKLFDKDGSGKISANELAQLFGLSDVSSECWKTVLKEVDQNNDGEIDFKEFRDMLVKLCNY

Consider `CC(C)(C)c1ccc(C(=O)Nc2ccc3nc4c(c(N)c3c2)CCCC4)cc1`, for which the values for the growth inhibition in test [1] and in test [4] were 99% (active) and 100% (active), respectively. Also, the results for the inhibition in test [2] and in test [3] were 21% and -4%, respectively. Moreover, the outcome in test [5], in test [6], in test [7] and in test [8] was inactive.

For the compound `COc1cc(NC(=O)c2cccs2)c(C(=O)NCc2ccc(C)cc2)cc1OC`, the results for the growth inhibition in test [1] and in test [4] were 88% (active) and 93% (active), respectively. Also, the inhibition (usually the relative decrease from the control value, in per cent) was 3% in test [2] and -2% in test [3]. Moreover, the result in test [5], in test [6], in test [7] and in test [8] was inactive.

In the case of `Cc1c(S(=O)(=O)Nc2ccc3nccc(N4C[C@@H](C)N[C@@H](C)C4)c3c2)sc2ccc(Cl)cc12`, the growth inhibition is -4% in test [1] and 92% (active) in test [4]. Also, the inhibition was -8% in test [2] and 5% in test [3]. Besides, the outcome in test [5], in test [6], in test [7] and in test [8] was inactive.

As to `Cc1cccc2[nH]c(-c3cccc(-c4cccc(NC(=O)c5cnccc5C(F)(F)F)c4)c3)nc12`, the growth inhibition in test [1] was 47%; in test [4], 98% (active). Besides, the figures for the inhibition in test [2] and in test [3] were 7% and -11%, respectively. The outcome in test [5], in test [6], in test [7] and in test [8] was inactive.

As to `CCc1ccc(CN2CCC(NC(=O)c3ccc(-c4ccccc4F)s3)CC2)cc1`, the growth inhibition is 12% in test [1] and 80% (active) in test [4]. Further, the inhibition in test [2] is 35%; in test [3] it was 2%. For the same compound, the outcome in test [5], in test [6], in test [7] and in test [8] was inactive.

In the case of `Cc1nn(-c2ccnc3cc(Cl)ccc23)c(C)c1C(=O)NCc1cc(Cl)cc(Cl)c1`, the growth inhibition in test [1] was 53% (active); in test [4], 97% (active). In addition, the figures for the inhibition in test [2] and in test [3] were -10% and -1%, respectively. Further, the result in test [5], in test [6], in test [7] and in test [8] was inactive.

For the compound `Cc1cc(OCCCn2ccnc2)ccc1-c1csc(NC(N)=NCc2ccccc2)n1`, the growth inhibition in test [1] is 42%; in test [4], 92% (active). The inhibition in test [2] was 26%; in test [3], 2%. In addition, the outcome in test [5], in test [6], in test [7] and in test [8] was inactive.

Regarding `CC(=O)OC[C@H]1O[C@@H](C#Cc2ccccc2)[C@H](OC(C)=O)[C@@H](OC(C)=O)[C@@H]1OC(C)=O`, the growth inhibition is 90% (active) in test [1] and 95% (active) in test [4]. The inhibition in test [2] is 5%; in test [3], 0%. Besides, the result in test [5], in test [6], in test [7] and in test [8] was inactive.

For `COc1ccc(NC(=O)/C=C/c2ccccc2Cl)cc1OCCN1CCC(NCc2ccccc2)CC1`, the results for the growth inhibition in test [1] and in test [4] were 101% (active) and 106% (active), respectively. The inhibition in test [2] is 28%; in test [3], 7%. The result in test [5], in test [6], in test [7] and in test [8] was inactive.

With `CCOc1c(OC)ccc2c1CCN(CCN1CCC(NC(=O)c3ccc(-c4cccc(C(F)(F)F)c4C(F)(F)F)cc3)CC1)C2`, the growth inhibition is 57% (active) in test [1] and 102% (active) in test [4]. Also, the inhibition in test [2] was 30%; in test [3], -7%. Moreover, the outcome in test [5], in test [6], in test [7] and in test [8] was inactive.

Take `COc1cc2nc(Nc3ccc(C)cc3)nc(Nc3ccc(C)cc3)c2cc1OC`: the growth inhibition was 100% (active) in test [1] and 101% (active) in test [4]. For the same compound, the inhibition is 99% (active) in test [2] and -1% in test [3]. Besides, the result in test [5], in test [6], in test [7] and in test [8] was inactive.

As for `CC(C)CNCc1ccc(-c2cccc(-c3nc4ccccc4[nH]3)c2)cc1`, the growth inhibition in test [1] is 98% (active); in test [4] it was 99% (active). Further, the inhibition in test [2] was 53% (active); in test [3], -5%. The result in test [5], in test [6], in test [7] and in test [8] was inactive.

Turning to `O=C(Nc1cccc(CN2CCN(C(=O)c3cccc(Cl)c3)CC2)c1)c1cccs1`, the growth inhibition in test [1] and in test [4] was 94% (active) in each case. In addition, the results for the inhibition in test [2] and in test [3] were 17% and -6%, respectively. The outcome in test [5], in test [6], in test [7] and in test [8] was inactive.

As for `O=C(Nc1ccc([N+](=O)[O-])cc1Br)c1cc2ccccc2nc1Cl`, the growth inhibition was 68% (active) in test [1] and 97% (active) in test [4]. For the same compound, the inhibition is -4% in test [2] and 2% in test [3]. Also, the result in test [5], in test [6], in test [7] and in test [8] was inactive.

As to `Cn1cc(Br)c(-c2cccc(Nc3ccnc4cc(-c5nccs5)ccc34)c2)n1`, the figures for the growth inhibition in test [1] and in test [4] were 32% and 91% (active), respectively. Further, the figures for the inhibition in test [2] and in test [3] were 37% and -1%, respectively. Further, the result in test [5], in test [6], in test [7] and in test [8] was inactive.

With `CC1(C)N=C(N)N=C(N)N1OCCCOc1cccc(C(=O)O)c1`, the growth inhibition in test [1] was 96% (active); in test [4], 94% (active). In addition, the figures for the inhibition in test [2] and in test [3] were 73% (active) and -6%, respectively. Moreover, the outcome in test [5], in test [6], in test [7] and in test [8] was inactive.

Take `COc1ccc2nccc([C@@H](O)CN3CCC(NCc4nc5c([N+](=O)[O-])cccc5[nH]4)CC3)c2c1`: the growth inhibition in test [1] is 84% (active); in test [4] it was 101% (active). Also, the values for the inhibition in test [2] and in test [3] were 13% and -2%, respectively. The outcome in test [5], in test [6], in test [7] and in test [8] was inactive.

For the compound `CN1CCC(N2CCN(Cc3cccc(-c4ccc(-c5nc6ccc(C(F)(F)F)cc6[nH]5)cc4)c3)CC2)CC1`, the growth inhibition in test [1] was 91% (active); in test [4], 101% (active). For the same compound, the inhibition in test [2] was 100% (active); in test [3], 4%. For the same compound, the outcome in test [5], in test [6], in test [7] and in test [8] was inactive.

Turning to `O=C(N[C@@H](CC1CCCCC1)C(=O)NC1CCCc2ccccc21)c1ccc(O)c(-c2cccc([N+](=O)[O-])c2)c1` (some centres not stated), the growth inhibition in test [1] is 98% (active); in test [4], 99% (active). The figures for the inhibition in test [2] and in test [3] were -12% and 1%, respectively. Also, the outcome in test [5], in test [6], in test [7] and in test [8] was inactive.
